Hits are enriched below; roughly 5.7% of the tested compounds scored in any of these assays.
KB-V1 MDR tox – KB-V1 MDR subline cytotoxicity | Potency, µM (titrated, usually from 46.1 µM), usual class: cytotoxic | 400,000 compounds, 3.4% hits | KB-V1 MDR cells viability, CellTiter-Glo, 72 h | AID 1347076; further: potency means the concentration at half of the fitted maximal effect; nearly all actives have a fitted effect of over 60% in size
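Drug-selected KB-V1 cells, grown in DMEM lacking phenol red with 10% FBS, receive compound titrations; after three days at 37 degrees C, surviving cell ATP is quantified by CellTiter-Glo luminescence and responses normalized and curve-fitted.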
KB-3-1 tox – KB-3-1 parental cell cytotoxicity. AID 1347075. Potency, µM (doses to about 46.1 µM), hits mostly cytotoxic. 400,000 compounds, 1.4% hits. KB-3-1 viability, CellTiter-Glo ATP luminescence, 72 h; further: potency means the concentration at half of the fitted maximal effect; nearly all actives have a fitted effect of over 60% in size
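Multi-concentration cytotoxicity screen in KB-3-1 cells grown in DMEM lacking phenol red with 10% FBS. After 72 h at 37 °C with compound, ATP-dependent luminescence was recorded.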
A549 tox – A549 cytotoxicity, counter-screen for Nrf2 inhibitors | 390,000 compounds, 0.16% hits | A549 ARE-Fluc cells, CellTiter-Fluor viability, 18-24 h | Potency, µM (titrated, usually from 46 µM), without a hit: top-dose activity change, negative = cytotoxicity, hits mostly inhibitors; further: potency means the concentration at half of the fitted maximal effect
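A549 ARE-Fluc cells in 5% FBS OPTI-MEM, 5000 cells/well, rested 2 h then exposed to compounds in concentration-response for 18-24 h at 37 °C. Viability by CellTiter-Fluor fluorescence (Ex 405/Em 525) after 30 min; luciferase luminescence (BugLite, 15 min, RT) read afterwards.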
Nrf2 block – inhibitors of Nrf2 signaling. A549 ARE-Fluc reporter, luciferase luminescence, 18-24 h. Potency, µM (top dose mostly 46 µM), for inactives: at the top dose activity change, negative = inhibition, usual class: inhibitors. 360,000 compounds, 2.1% hits. AID 504444; further: potency means the concentration at half of the fitted maximal effect; nearly all actives have a fitted effect of over 60% in size
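Nrf2 function is reported as luminescence of an ARE-controlled luciferase in A549 cells. Compounds were tested at several concentrations, and a CellTiter-Fluor read on the same wells flagged cytotoxicity.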
PI4K2A block – PI4K2A (human) kinase inhibition | activity change, negative = inhibition, % at 76.9 µM | 420,000 compounds, 0.13% hits | purified PI4K2A, ADP-Glo luminescence, 1 h; active compounds read low | AID 1346378; in the data active means activity change below about -50%; inconclusive means mostly about -30% to -49%;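 further: -100% = wells without enzyme as full effect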
Target sequence (Q9BTU6 whole entry, looked up): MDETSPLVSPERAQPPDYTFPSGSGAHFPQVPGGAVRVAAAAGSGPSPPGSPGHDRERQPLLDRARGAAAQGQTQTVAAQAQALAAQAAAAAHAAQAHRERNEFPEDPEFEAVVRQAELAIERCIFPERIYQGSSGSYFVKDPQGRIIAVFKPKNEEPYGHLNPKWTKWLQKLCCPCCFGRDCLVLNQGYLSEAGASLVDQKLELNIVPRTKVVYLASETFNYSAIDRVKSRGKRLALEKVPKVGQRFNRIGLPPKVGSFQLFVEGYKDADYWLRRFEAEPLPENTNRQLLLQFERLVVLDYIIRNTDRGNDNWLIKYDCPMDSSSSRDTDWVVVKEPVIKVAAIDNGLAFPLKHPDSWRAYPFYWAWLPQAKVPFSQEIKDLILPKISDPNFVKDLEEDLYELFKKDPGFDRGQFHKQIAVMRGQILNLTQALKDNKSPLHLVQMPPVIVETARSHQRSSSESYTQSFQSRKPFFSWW
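In this quantitative HTS, ADP production by PI4K2A was quantified luminescently after 1 h at ambient temperature; 100 microM adenosine served as plate-quality control.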
Giardia kill – kills Giardia lamblia; 340,000 compounds, 0.15% hits; activity change, % at 7.66 µM, hits read low; Giardia lamblia trophozoite viability; in the data active means activity change below about -80%; inconclusive means between about -30% and that limit;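 further: parasites exposed to compound for two days anaerobically before the ATP read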
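Viability, read as ATP luminescence: trophozoites at 100 cells/well, compound added, 48 hrs anaerobic at 37 deg C, then 15-30 min room-temperature development before reading.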
Numbers without * were called inactive; i = inactive; ? = inconclusive; · = no result shown; [ ] = dose if it differs, or a comment. Unless noted, the call rests on the fitted dose curve; in most records, active means well fitted curve in the direction sought with a large enough effect; inconclusive means small, poorly fitted or top-dose-only effect, or another doubt; inactive means no such curve, though single readings can be large; an effect the other way counts as inactive or inconclusive. Unless noted, on the % scale 0 is the no-effect control and ±100 the full control effect.

SMILES	KB-V1 MDR tox	KB-3-1 tox	A549 tox	Nrf2 block	PI4K2A block	Giardia kill
CCOC(=O)CSc1nc2ccccc2c(=O)n1CC1COc2ccccc2O1 (stereo not drawn)	i	i	-12.4%	-12.9%	0.5	5.7
COc1ccc(C(=O)NCCc2ccc(Cl)cc2)cc1S(=O)(=O)N1CCCCC1C (stereo not drawn)	i	?	-7.1%	16.4µM*	-5.4	?
Cc1c(C(=O)N(Cc2ccccc2F)C2CCS(=O)(=O)C2)oc2ccc(F)cc12 (stereo not drawn)	i	i	-7.6%	-28.1%	-1.5	·
COc1ccccc1C(=O)Nc1ccc(C(=O)OCc2cc(=O)n3c4c(sc3n2)CCCC4)cc1	·	·	-0.4%	·	-1.4	·
O=C(CSc1nc(N2CCCCC2)nc(N2CCCCC2)n1)N1CCN(c2ccccc2)CC1	16.4µM*	?	?	?	-5.9	-14.6
CCOc1ccc(NC(=O)Cn2nnc(-c3ccccc3NC(=O)CC)n2)cc1	?	i	-3.6%	?	3.8	23.4
O=C(NCc1cccs1)c1ccc2ccccc2n1	i	i	-5.0%	?	1.7	-6.9
COC1CCN(C(=O)c2ccc3oc(Cc4ccc(Cl)cc4)nc3c2)CC1	i	i	-0.7%	10.1%	4.9	9.0
Clc1ccccc1-c1nn2c(-c3ccncc3)nnc2s1	?	i	-5.8%	8.2µM*	-11.7	-2.5
COC(=O)C1CN(Cc2cn(Cc3ccc(F)cc3)nn2)CCS(=O)(=O)N1Cc1ccccc1 (stereo not drawn)	·	·	·	·	-0.8	·
Cc1ccc(-n2c(SCc3cccc4ccccc34)nnc2-c2ccccn2)cc1	·	·	·	·	-1.0	·
O=C(CCOc1ccccc1)N(Cc1cccnc1)c1nc2c(F)cc(F)cc2s1	·	·	-0.4%	·	8.1	·
Cn1cccc1C(=O)Nc1nc(-c2ccccn2)cs1	?	10.3µM*	-14.5%	-16.4%	-3.9	8.9
CN(CC/C=C1/c2ccccc2CSc2ccccc21)CCCO	23.1µM*	i	-8.5%	0.6%	-0.2	-8.0
O=C(COC(=O)c1cccs1)NCCN1C(=O)CSC1=O	i	i	3.0%	?	4.1	20.4
O=C(CN1CCN(c2ccc(Cl)cc2)CC1)Nc1ccc(F)cc1	20.6µM*	?	?	?	-4.3	-7.6
O=C(Cn1c(=O)c(=O)n(Cc2ccccc2)c2ccc(Cl)cc21)Nc1cccc(F)c1	13µM*	i	1.5%	5.9%	1.6	14.2
COCCCNC(=O)c1cccn2c(=O)c3cc4ccccc4cc3nc12	4.11µM*	i	?	?	0.1	34.5
COc1ccccc1NC1=C(N2CCCCC2)C(=O)c2ccccc2C1=O	i	2.59µM*	-12.7%	?	-29.5	10.4
Cc1ccc(CN2C(=O)SC(Nc3ccc(Cl)cc3)C2=O)cc1 (stereo not drawn)	?	i	-0.1%	0.9%	-2.0	·
CN(Cc1ccccc1)c1ccc(C(CC(N)=O)NC(=O)Cc2ccc(Br)cc2)cc1[N+](=O)[O-] (stereo not drawn)	i	i	-0.1%	-13.4%	0.8	-13.9
COc1ccc(S(=O)(=O)NC2CCN(C#N)CC2)cc1	·	·	-4.6%	1.2%	-0.2	·
CCOC(=O)C1CCN(c2ncnc3c2cnn3-c2ccc(Cl)cc2)CC1	i	i	-0.5%	2.91µM*	-1.9	1.4
CCOc1ccccc1NC(=O)Cn1c(=O)oc2ccccc21	i	i	0.3%	14.0%	4.6	7.3
O=c1cc(O)c2sc(Nc3ccc(Cl)c(F)c3)nc2[nH]1	i	13µM*	-2.8%	8.3%	-1.4	-2.7
SMILES	KB-V1 MDR tox	KB-3-1 tox	A549 tox	Nrf2 block	PI4K2A block	Giardia kill
Cc1noc(C)c1C(=O)N1CCC(n2nnc3ncccc32)CC1	·	·	·	·	4.5	·
Cc1ccc(S(=O)(=O)/N=C(\N)Nc2nc(C)c3ccc(C)cc3n2)cc1	i	i	-7.3%[1.84 µM]	8.2µM*	4.1	-5.6
COc1ccc(C2=NN(C(C#N)c3ccc(OC)cc3)C(c3ccccc3)C2)cc1 (stereo not drawn)	6.51µM*	23.1µM*	-2.0%	2.7%	2.0	-8.6
Cc1cc(C)nc(N2CCC(C(=O)Nc3ccc4c(c3)OCO4)CC2)n1	?	i	-21.8%	-12.8%	2.7	-14.8
CSc1nc(C)cc(OCC(=O)N/N=C/c2ccccc2O)n1	i	5.8µM*	5.3%	-25.4%	0.1	23.0
COc1ccc(C(=O)N/N=C/c2sc3ccccc3c2O)cc1	?	7.31µM*	?	?	1.6	-0.6
COc1ccc(C(=O)Nc2nnc(SCc3cc(=O)n4cc(Cl)ccc4n3)s2)cc1	·	·	-0.5%	·	0.0	·
CCOc1ccccc1NC(=O)c1nc2nc(C)cc(C(F)F)n2n1	·	·	1.3%	·	-6.1	·
COc1ccc(NC(=O)c2cc3c([nH]c4ccccc43)c(C)n2)cc1	i	i	0.8%	8.6%	3.2	-15.8
O=C(CSc1cn(CCNC(=O)c2ccccc2F)c2ccccc12)Nc1ccc2c(c1)OCCO2	i	i	-2.1%	3.2%	1.1	·
O=C(OCC#CCSc1nnc(-c2ccc(Cl)cc2)o1)c1ccc(F)cc1	·	·	1.0%	9.0%	3.1	·
O=C(N/N=C/c1ccc(Cl)cc1)c1sccc1OCc1ccc(F)cc1	1.3µM*	1.46µM*	?	-28.7%	-4.1	-2.4
CCOc1ccc(NC(=O)c2ccc(OCC3CCCO3)cc2)cc1S(=O)(=O)N(CC)CC (stereo not drawn)	2.59µM*	i	8.2%	-8.0%	-2.5	-6.9
N=c1oc2ccc3ccccc3c2cc1-c1nc(-c2ccccc2)cs1	i	i	-3.0%	-3.3%	0.4	-7.2
CCn1cc(CNC(=O)c2ccc(OC3CCN(Cc4ccccn4)CC3)cc2)cn1	i	i	1.4%	11.6µM*	0.1	29.1
O=C(Nc1ncccn1)c1ccc([N+](=O)[O-])o1	i	?	?	?	-2.4	-92.8*
Cc1ccc(NC(=O)CC2Sc3ccccc3NC2=O)c(C)c1 (stereo not drawn)	?	16.4µM*	-6.3%	3.9%	0.7	·
COc1ccc(/C=N/NC(=O)c2cc3c(OC)ccc(OC)c3[nH]2)cc1O	9.2µM*	2.91µM*	-0.1%	16.9%	90.4	0.0
COC(=O)c1ccc(SCC(=O)N2CCC(C)CC2)c([N+](=O)[O-])c1	14.6µM*	i	0.6%	8.3%	-0.2	-8.0
CSc1ccc(CCNC(=O)C2CCCN(S(=O)(=O)N(C)c3ccc(F)cc3)C2)cc1 (stereo not drawn)	?	i	-6.2%	?	0.3	·
COc1cc2cc(C(c3nnnn3C3CCCCC3)N(C)C3CCCCC3)c(=O)[nH]c2cc1OC (stereo not drawn)	23.1µM*	20.6µM*	?	·	-1.4	-8.0
CCOC(=O)N1CCN(C(=O)CSCc2nc(-c3ccccc3C)oc2C)CC1	18.4µM*	i	-3.8%	?	-1.3	3.9
O=C(CSc1nnc(COc2ccc(F)cc2)o1)N1c2ccccc2CCc2ccccc21	6.51µM*	i	-15.6%	?	1.7	12.1
CCOc1ccc(C(=O)O/N=C(\N)c2ccccn2)cc1	i	?	-17.7%	?	-87.9*	-12.8

Source: PubChem BioAssay
